Data from the supplement of paper PMC12494721.
Counter-ions that a name gives are not always drawn.

Tests used:
Conditions in all cases: incubation time: 27 h, anaerobic, 37 °C;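 for the amine columns active = adjusted P below 0.05 in both replicates with a change the same way and a mean fold change under 0.8 or over 1.25; inactive = the rest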
[1] = tested on: Clostridium sporogenes DSM 1664; test: growth (OD595) fold change vs plate DMSO controls (fold change (ratio)); higher = more growth
Procedure, shortened: (§1)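 To obtain OD, 595 nm absorbance readings were blank-subtracted, corrected for compound background using 20 µM compound solutions in water, and multiplied by a calibration factor of 5. They came from 96-well mGAM cultures grown anaerobically for 27 h at 37 °C and shaken before reading. Growth is the fold change relative to the median of plate DMSO controls. Two biological replicates were averaged, and fold changes above 1.5 were set to NA.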

Escherichia coli IAI1 [2] = test: as above
Procedure, shortened: as §1

[3] = tested on: Klebsiella aerogenes DSM 30053; test: as above
Procedure, shortened: as §1

[4] = tested on: Ruminococcus gnavus DSM 108212; test: as above
Procedure, shortened: as §1

[5] = tested on: Klebsiella aerogenes DSM 30053; test: fold change of Histamine concentration vs plate DMSO controls (fold change (ratio)); higher = more amine produced, active = hit call of the paper (significant change in both replicates, either direction)
Procedure, shortened: (§2)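 Amines were quantified by LC–triple-quadrupole MS in dynamic MRM mode against external calibration curves, with drift correction within each batch. The samples were whole anaerobic mGAM cultures of four gut bacterial strains, grown for 27 h at 37 °C in 80 µL wells and extracted with cold acetonitrile/methanol with 0.1% formic acid, then centrifuged. Values are reported as fold change over DMSO controls on the same plate. The mean of 2 biological replicates is given.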

[6] = tested on: Clostridium sporogenes DSM 1664; test: fold change of Tryptamine concentration vs plate DMSO controls (fold change (ratio)); higher = more amine produced, active = hit call of the paper (significant change in both replicates, either direction)
Procedure, shortened: as §2

[7] = tested on: Ruminococcus gnavus DSM 108212; test: as above
Procedure, shortened: as §2

Escherichia coli IAI1 [8] = test: fold change of Putrescine concentration vs plate DMSO controls (fold change (ratio)); higher = more amine produced, active = hit call of the paper (significant change in both replicates, either direction)
Procedure, shortened: as §2

[9] = tested on: Klebsiella aerogenes DSM 30053; test: as above
Procedure, shortened: as §2

Escherichia coli IAI1 [10] = test: fold change of Cadaverine concentration vs plate DMSO controls (fold change (ratio)); higher = more amine produced, active = hit call of the paper (significant change in both replicates, either direction)
Procedure, shortened: as §2

[11] = tested on: Klebsiella aerogenes DSM 30053; test: as above
Procedure, shortened: as §2

[12] = tested on: Ruminococcus gnavus DSM 108212; test: fold change of 2-Phenylethylamine concentration vs plate DMSO controls (fold change (ratio)); higher = more amine produced, active = hit call of the paper (significant change in both replicates, either direction)
Procedure, shortened: as §2

| Structure (SMILES) | growth [1] | growth (Escherichia coli IAI1 [2]) | growth [3] | growth [4] | fold change of Histamine concentration [5] | fold change of Tryptamine concentration [6] | fold change of Tryptamine concentration [7] | fold change of Putrescine concentration (Escherichia coli IAI1 [8]) | fold change of Putrescine concentration [9] | fold change of Cadaverine concentration (Escherichia coli IAI1 [10]) | fold change of Cadaverine concentration [11] | fold change of 2-Phenylethylamine concentration [12] |
| --- | --- | --- | --- | --- | --- | --- | --- | --- | --- | --- | --- | --- |
| Cn1c(=O)c2c(ncn2CC(=O)O)n(C)c1=O [Acefylline] (20 µM) | 0.895 | 0.94 | 1.02 | 1.06 | 0.964 (inactive) | 0.971 (inactive) | 0.936 (inactive) | 0.93 (inactive) | 0.995 (inactive) | 1.01 (inactive) | 0.999 (inactive) | 0.886 (inactive) |
| CC(C)c1nc(N(C)S(C)(=O)=O)nc(-c2ccc(F)cc2)c1/C=C/[C@@H](O)C[C@@H](O)CC(=O)O [Rosuvastatin] (20 µM) | 0.904 | 1.22 | 1.02 | 1.01 | 0.953 (inactive) | 1.03 (inactive) | 0.989 (inactive) | 1.06 (inactive) | 1 (inactive) | 0.951 (inactive) | 0.989 (inactive) | 1 (inactive) |
| O=C(NC1CCN(CCCCC2(C(=O)NCC(F)(F)F)c3ccccc3-c3ccccc32)CC1)c1ccccc1-c1ccc(C(F)(F)F)cc1 [Lomitapide] (20 µM) | 1.1 | 1 | 1.06 | 1.07 | 0.938 (inactive) | 1.01 (inactive) | 0.709 (active) | 1.02 (inactive) | 1.01 (inactive) | 1.04 (inactive) | 1.01 (inactive) | 0.847 (inactive) |
| CN1Cc2c(N)cccc2C(c2ccccc2)C1 (stereo not drawn) [Nomifensine maleate] (20 µM) | 1.07 | 0.982 | 1.01 | 1.1 | 0.994 (inactive) | 0.989 (inactive) | 1.04 (inactive) | 0.989 (inactive) | 1.01 (inactive) | 0.935 (inactive) | 1.02 (inactive) | 0.992 (inactive) |
| CCN(CC)CC(=O)Nc1c(C)cccc1C [Lidocaine hydrochloride] (20 µM) | 0.845 | 0.973 | 0.979 | 0.66 | 1.08 (inactive) | 1.01 (inactive) | 1.01 (inactive) | 0.95 (inactive) | 1.01 (inactive) | 0.975 (inactive) | 0.988 (inactive) | 1.05 (inactive) |
| CN(C)CC/C=C1\c2ccccc2CSc2ccccc21 [Dosulepin hydrochloride] (20 µM) | 1.07 | 0.99 | 0.968 | 0.844 | 0.887 (inactive) | 1.17 (inactive) | 0.961 (inactive) | 1.03 (inactive) | 0.941 (inactive) | 1.01 (inactive) | 1.06 (inactive) | 0.952 (inactive) |
| CNNCc1ccc(C(=O)NC(C)C)cc1 [Procarbazine hydrochloride] (20 µM) | 1.03 | 1.07 | 1.02 | 1.27 | 1.05 (inactive) | 1.02 (inactive) | 1.03 (inactive) | 1.02 (inactive) | 0.983 (inactive) | 0.984 (inactive) | 1 (inactive) | 1.06 (inactive) |
| CCCc1ncc(C[n+]2ccccc2C)c(N)n1 [Amprolium hydrochloride] (20 µM) | 1.01 | 0.954 | 0.982 | 0.95 | 1.01 (inactive) | 1 (inactive) | 1.11 (inactive) | 0.995 (inactive) | 0.941 (inactive) | 0.936 (inactive) | 1.03 (inactive) | 1.15 (inactive) |
| CC(C(=O)O)c1ccc(C(=O)c2ccccc2)s1 (stereo not drawn) [Tiaprofenic acid] (20 µM) | 0.955 | 1.1 | 0.987 | 1.16 | 0.995 (inactive) | 0.993 (inactive) | 1.04 (inactive) | 1.08 (inactive) | 1.01 (inactive) | 0.966 (inactive) | 0.988 (inactive) | 1.07 (inactive) |
| CC(C)COC(=O)OCN1C(=O)CN(CCN2CC(=O)N(COC(=O)OCC(C)C)C(=O)C2)CC1=O [Sobuzoxane] (20 µM) | 0.986 | 0.991 | 1.03 | 1.09 | 1 (inactive) | 1.03 (inactive) | 1.03 (inactive) | 0.986 (inactive) | 0.996 (inactive) | 0.988 (inactive) | 1 (inactive) | 1.05 (inactive) |
| OCC1(O)OC[C@@H](O)[C@@H](O)[C@H]1O (stereo partly drawn) [Psicose] (50 µM) | 1.08 | 1.01 | 1.03 | 1.03 | 1.03 (inactive) | 0.991 (inactive) | 0.992 (inactive) | 1.04 (inactive) | 1.04 (inactive) | 0.967 (inactive) | 1.01 (inactive) | 0.942 (inactive) |
| CCCCOc1ccc(C(=O)CCN2CCCCC2)cc1 [Dyclonine hydrochloride] (20 µM) | 1.17 | 0.992 | 0.966 | 1.22 | 1 (inactive) | 0.989 (inactive) | 0.947 (inactive) | 0.989 (inactive) | 0.995 (inactive) | 0.995 (inactive) | 0.984 (inactive) | 0.936 (inactive) |
| NS(=O)(=O)Cc1noc2ccccc12 [Zonisamide] (20 µM) | 0.883 | 1.01 | 0.994 | 1.01 | 1.02 (inactive) | 1.07 (inactive) | 0.863 (inactive) | 1.07 (inactive) | 1.01 (inactive) | 1.05 (inactive) | 1 (inactive) | 0.806 (inactive) |
| O=C1[C@H]2CCCC[C@H]2C(=O)N1CCCCN1CCN(c2nsc3ccccc23)CC1 [Perospirone hydrochloride] (20 µM) | 1.12 | 0.968 | 1.01 | 1.32 | 0.986 (inactive) | 1.02 (inactive) | 0.767 (inactive) | 0.989 (inactive) | 1.01 (inactive) | 1.03 (inactive) | 1.02 (inactive) | 0.819 (inactive) |
| CN(C)CCCSC(=N)N [Dimaprit dihydrochloride] (20 µM) | 1.04 | 1.04 | 1.02 | 1.03 | 0.939 (inactive) | 0.955 (inactive) | 1.07 (inactive) | 1 (inactive) | 0.996 (inactive) | 0.998 (inactive) | 0.993 (inactive) | 1.07 (inactive) |
| C[C@H](CCC(=O)O)[C@H]1CC[C@H]2[C@@H]3[C@H](O)C[C@@H]4C[C@H](O)CC[C@]4(C)[C@H]3CC[C@]12C [Chenodiol] (20 µM) | 1.06 | 0.995 | 1.02 | 1.01 | 1 (inactive) | 1.03 (inactive) | 1.03 (inactive) | 1 (inactive) | 0.999 (inactive) | 1.04 (inactive) | 1.02 (inactive) | 0.994 (inactive) |
| N[C@@H](CSCCCO)C(=O)O [Fudosteine] (20 µM) | 0.96 | 1.05 | 1.01 | 1.14 | 0.977 (inactive) | 0.939 (inactive) | 1 (inactive) | 1.05 (inactive) | 1.02 (inactive) | 0.981 (inactive) | 1.01 (inactive) | 1.03 (inactive) |
| CC(C)c1c(C(=O)Nc2ccccc2)c(-c2ccccc2)c(-c2ccc(F)cc2)n1CC[C@@H](O)C[C@@H](O)CC(=O)O [Atorvastatin] (20 µM) | 1.02 | 1.03 | 1 | 1.28 | 1.15 (inactive) | 1.01 (inactive) | 1 (inactive) | 1.01 (inactive) | 1.02 (inactive) | 0.984 (inactive) | 0.998 (inactive) | 1.02 (inactive) |
| O=C1OC(c2ccc(O)cc2)(c2ccc(O)cc2)c2ccccc21 [Phenolphthalein] (20 µM) | 1.03 | 0.983 | 0.993 | 0.964 | 1 (inactive) | 0.974 (inactive) | 1 (inactive) | 0.991 (inactive) | 0.977 (inactive) | 0.965 (inactive) | 1.02 (inactive) | 0.986 (inactive) |
| C=C1/C(=C\C=C2/CCC[C@]3(C)[C@@H]([C@H](C)/C=C/[C@@H](O)C4CC4)CC[C@@H]23)C[C@@H](O)C[C@@H]1O [Calcipotriene] (20 µM) | 1.07 | 0.96 | 1.02 | 1.3 | 1.02 (inactive) | 0.952 (inactive) | 1.01 (inactive) | 1.01 (inactive) | 1.01 (inactive) | 0.969 (inactive) | 1 (inactive) | 0.981 (inactive) |
| C#CCN(C)Cc1ccccc1 [Pargyline hydrochloride] (20 µM) | 0.983 | 0.989 | 1.03 | 0.999 | 0.983 (inactive) | 1.01 (inactive) | 1.01 (inactive) | 0.99 (inactive) | 1.01 (inactive) | 1 (inactive) | 1.01 (inactive) | 0.995 (inactive) |
| OC(CCN1CCCCC1)(c1ccccc1)c1ccccc1 [Pridinol methanesulfonate salt] (20 µM) | 1.18 | 0.97 | 0.996 | 1.02 | 1.05 (inactive) | 1.03 (inactive) | 1.05 (inactive) | 1.21 (inactive) | 0.996 (inactive) | 0.368 (active) | 0.997 (inactive) | 1.04 (inactive) |
| C#C[C@]1(O)CC[C@H]2[C@@H]3[C@H](C)CC4=C(CCC(=O)C4)[C@H]3CC[C@@]21C [Tibolone] (20 µM) | 1.01 | 0.989 | 1.04 | 0.931 | 1.03 (inactive) | 1.05 (inactive) | 1.04 (inactive) | 1.03 (inactive) | 1.02 (inactive) | 0.994 (inactive) | 1.01 (inactive) | 1.02 (inactive) |
| CN1CCN(C2=Nc3ccccc3Oc3ccc(Cl)cc32)CC1 [Loxapine succinate] (20 µM) | 1.12 | 1.04 | 1.04 | 1.4 | 0.932 (inactive) | 1.04 (inactive) | 0.962 (inactive) | 0.998 (inactive) | 1 (inactive) | 1.01 (inactive) | 1.02 (inactive) | 0.973 (inactive) |
